A selection: hits, their analogues and other compounds. The true share with any hit is near 8.8%.
IL-1B inflam inh – qHTS for Inhibitors of Inflammasome Signaling: IL-1-beta AlphaLISA Primary Screen | AID 743279, 2014 | activity change, % at 57.5 µM | THP-1 LPS/ATP IL-1B secretion, AlphaLISA, 16 h; active compounds read low | actives 4.7% (n = 360,000); in the data active = activity change below about -50%; inconclusive = mostly about -30% to -49%
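Secreted IL-1B measured by AlphaLISA bead assay after 16 h compound exposure of THP-1 cells; compounds (final up to 57.5 uM) added 1 h before LPS (250 ng/mL) and ATP (1.25 mM) stimulation; lower signal means less secretion.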
HT1080NT lethal – qHTS for induction of synthetic lethality in tumor cells producing 2HG: qHTS for the HT-1080-NT fibrosarcoma cell line; HT-1080-NT fibrosarcoma viability, CellTiter-Glo ATP luminescence, 48 h; Potency, µM (highest dose often 46.1 µM), hits mostly cytotoxic; actives 1.6% (n = 360,000); AID 686970, 2013;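 also: NT is the 2HG producing partner of a matched IDH1 knockdown line; nearly all actives have a fitted effect of over 55% in size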
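Read-out is CellTiter-Glo luminescence after 10 minutes at room temperature, following 48 hours' compound treatment of HT-1080-NT cells (750 cells/well, RPMI, 5% FBS, 37 degrees C).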
KB-3-1 cytotox – qHTS assay for MDR1-selective chemotherapeutics: Primary screen using the parental adenocarcinoma cell KB-3-1; KB-3-1 viability, CellTiter-Glo ATP luminescence, 72 h; Potency, µM (top dose mostly 46.1 µM), usual class: cytotoxic; actives 1.4% (n = 400,000); also: nearly all actives have a fitted effect of over 60% in size
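Using CellTiter-Glo luminescence, growth of non-resistant KB-3-1 adenocarcinoma cells is assessed 72 h after pin-tool compound addition at 37 °C. Normalized responses across the concentration series yield fitted curves.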
KB-V1 MDR tox – qHTS assay for MDR1-selective chemotherapeutics: Primary screen using the drug-selected MDR subline cells KB-V1; actives 3.4% (n = 400,000); KB-V1 MDR cells viability, CellTiter-Glo, 72 h; AID 1347076, 2019; Potency, µM (highest dose often 46.1 µM), most hits filed as cytotoxic; also: nearly all actives have a fitted effect of over 60% in size
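Potencies derive from concentration-effect curves fitted to normalized luminescence (CellTiter-Glo) of KB-V1 cells treated for 72 h at 37 degrees C in phenol-red-free DMEM containing 10% FBS.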
HT1080 IDH1KD tx – qHTS for induction of synthetic lethality in tumor cells producing 2HG: qHTS for the HT-1080-IDH1KD cell line. Potency, µM (top dose mostly 46.1 µM), hits mostly cytotoxic. HT-1080 IDH1 knockdown viability, ATP luminescence, 48 h. actives 2% (n = 360,000)
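HT-1080-IDH1KD cells (IDH1 knocked down), 750/well in RPMI with 5% FBS, treated with compound 48 h at 37 degrees C. Viability by CellTiter-Glo luminescence, normalised to DMSO and no-cell wells; concentration-response curves classed.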
Large screens that a line does not name were inactive. Unless noted, calls follow the shape of the dose curve; as a rule, active = well fitted curve in the direction sought with a large enough effect; inconclusive = small, poorly fitted or top-dose-only effect, or another doubt; inactive = no such curve, though single readings can be large; an effect the other way counts as inactive or inconclusive.

O=C(O)Cc1sc(Nc2cccc3ccccc23)nc1-c1ccccc1	none
COc1ccc(S(=O)CC(=O)Nc2ccc(Cl)cc2Cl)cc1 (stereo not drawn)	KB-V1 MDR tox inconclusive
CCCCC(NC(C)=O)c1nc2ccccc2n1CCC (stereo not drawn)	KB-V1 MDR tox 21µM
COc1ccc(CCNCCC(c2ccccc2)c2ccccc2)cc1OC	IL-1B inflam inh -54, KB-3-1 cytotox inconclusive
O=C(NCC1CCCO1)C(c1cccs1)N(C(=O)c1ccc(-c2ccccc2)[nH]1)C1CCCC1 (stereo not drawn)	KB-V1 MDR tox inconclusive, HT1080 IDH1KD tx inconclusive
COC(=O)c1ccc2c(=O)n(CCCCCC(=O)NCc3ccc(Cl)cc3)c(=O)[nH]c2c1	none (no result: IL-1B inflam inh, HT1080NT lethal, HT1080 IDH1KD tx)
Cc1nc2ccccc2n1Cc1ccc(Br)cc1	IL-1B inflam inh -63.4, KB-3-1 cytotox inconclusive, KB-V1 MDR tox inconclusive, HT1080 IDH1KD tx inconclusive
O=S(=O)(NC1=NCCCCC1)c1ccc2sc(NS(=O)(=O)c3ccc4ccccc4c3)nc2c1	IL-1B inflam inh -54, KB-3-1 cytotox inconclusive
COC(=O)c1[nH]c2c(c1C)C(=O)CC(c1ccccc1)C2 (stereo not drawn)	HT1080NT lethal 0.447µM, KB-3-1 cytotox 1.3µM, KB-V1 MDR tox 0.581µM, HT1080 IDH1KD tx inconclusive
O=C(CSc1n[nH]c(=O)n1Cc1ccccc1)Nc1ccc(F)c(F)c1F	KB-3-1 cytotox inconclusive, KB-V1 MDR tox 16µM
C=CCOc1c(CNC2CCCC2)cc(Cl)cc1OC	IL-1B inflam inh -72
Cc1c(C(=O)NCc2cccc(Cl)c2)sc(=O)n1Cc1ccc(F)cc1	IL-1B inflam inh -57.9, KB-V1 MDR tox inconclusive
C=CC[C@@H](CC(=O)N[C@H](CO)Cc1ccccc1)C(=O)N[C@@H](COC(=O)[C@@H](CC=C)CC(=O)OC(C)(C)C)Cc1ccccc1	none
Cc1cc(Cl)ccc1OCC(=O)NC(=S)Nc1ccccc1N1CCOCC1	none
O=c1oc2ccccc2c(O)c1/C=C1\C=Nc2ccccc21	IL-1B inflam inh -108, HT1080NT lethal inconclusive, KB-3-1 cytotox inconclusive, KB-V1 MDR tox inconclusive, HT1080 IDH1KD tx 26µM
COC(=O)[C@@]12C[C@@H](CC(=O)NCc3cccc4ccccc34)C(=O)N(Cc3cccc4ccccc34)C1=CCC(C)(C)C2	KB-V1 MDR tox inconclusive
COC(=O)c1nnn(CC(=O)Nc2cccc(OC)c2)c1C(=O)OC	IL-1B inflam inh -61
CCCCn1c(=O)cc(C)n(-c2ccccc2)c1=O	none
Clc1ccc(CNc2ncccn2)cc1	KB-V1 MDR tox inconclusive
CCCN(CCC)C(=O)C(c1ccccc1)C1(O)CCCCC1 (stereo not drawn)	none
N=c1n(CCCOc2ccccc2Cl)c2ccccc2n1CC(N)=O	IL-1B inflam inh -102, HT1080NT lethal inconclusive, KB-3-1 cytotox inconclusive, HT1080 IDH1KD tx inconclusive
O=C(CN1c2ccccc2Sc2ccccc21)NNC(=O)Nc1ccc(Cl)cc1	IL-1B inflam inh -80.1, HT1080NT lethal 23.1µM, HT1080 IDH1KD tx 20.6µM
C(#Cc1ccccc1)C[N+]1(CC#Cc2cccc3ccccc23)CCCC1	IL-1B inflam inh -62, HT1080NT lethal inconclusive, KB-3-1 cytotox 16µM, HT1080 IDH1KD tx inconclusive
COc1cccc(-n2c(CN3CCN(c4ccc(C)cc4)C(C)C3)nc3ccc([N+](=O)[O-])cc3c2=O)c1 (stereo not drawn)	KB-V1 MDR tox 15µM
CC[C@@H](C)[C@@H]1CN([C@@H](CN2CCC[C@H]2CN2C(N)=NC[C@H]2C(C)C)C(C)C)C(=N)N1CCc1ccc(Cl)c(Cl)c1	IL-1B inflam inh -77.7
Cc1cccc(NC(=O)C(C)C(=O)c2ccccc2)c1 (stereo not drawn)	none
COc1ccccc1C(=O)NNC(=O)c1sccc1-n1cccc1	none
COc1ccc(OC)c2sc(N3CCN(C(=O)C(C)(C)C)CC3)nc12	none (no result: IL-1B inflam inh, HT1080NT lethal, HT1080 IDH1KD tx)
Cc1ccc(C(=O)Nc2ncc(Cc3ccc(F)cc3)s2)o1	KB-3-1 cytotox 5.8µM, KB-V1 MDR tox 9.2µM, HT1080 IDH1KD tx inconclusive
CCc1ccc(N2CCN(C(=O)N3CCOCC3)CC2)cc1	none
CCCCc1ccc(Nc2nc(CCC)cc(=O)[nH]2)cc1	IL-1B inflam inh -104.7, HT1080NT lethal 20.6µM, KB-3-1 cytotox inconclusive, KB-V1 MDR tox inconclusive, HT1080 IDH1KD tx inconclusive
O=C(CC12CC3CC(CC(C3)C1)C2)NC(=S)N1CCCCC1	KB-V1 MDR tox inconclusive
Cc1ccc2c(c1)C1(C(=O)N2)N2CCCC2C(C(=O)c2ccc3ccccc3c2)C12C(=O)Nc1ccccc12 (stereo not drawn)	IL-1B inflam inh -86, HT1080NT lethal inconclusive, HT1080 IDH1KD tx inconclusive
CSc1nc(C(=O)N2CCc3c([nH]c4ccccc34)C2c2ccccn2)cs1 (stereo not drawn)	HT1080 IDH1KD tx inconclusive
O=c1c(Cl)c(NCCCO)cnn1-c1nc2ccccc2[nH]1	IL-1B inflam inh -117.3, HT1080NT lethal 13µM, KB-3-1 cytotox inconclusive, HT1080 IDH1KD tx 13µM
CCOc1ccc(N=Cc2ccccc2O)cc1	none
CN1CCN(c2ccccc2NC(=O)c2ccc([N+](=O)[O-])cc2Cl)CC1	none
O=C1N=C(N2CCN(c3ccccc3)CC2)S/C1=C/c1cccs1	IL-1B inflam inh -58.2, KB-V1 MDR tox inconclusive
Cc1ccc(OCC(=O)OCc2cc(=O)n3ccsc3n2)cc1C	none (no result: IL-1B inflam inh, HT1080NT lethal, HT1080 IDH1KD tx)
COc1cc2[nH]c(=S)n(CC3CCCO3)c(=O)c2cc1OC (stereo not drawn)	none
CCN(Cc1cc2ccccc2[nH]c1=O)C(=O)c1cccc([N+](=O)[O-])c1	none
O=C(CCl)Nc1c2c(nn1-c1ccccc1)CSC2	IL-1B inflam inh -96, HT1080NT lethal inconclusive, KB-3-1 cytotox inconclusive, KB-V1 MDR tox inconclusive, HT1080 IDH1KD tx inconclusive
Clc1ccc2c(c1)C1OCCC1C(c1ccco1)N2 (stereo not drawn)	IL-1B inflam inh -74, KB-3-1 cytotox inconclusive, KB-V1 MDR tox inconclusive
O=C(c1cccs1)N1CCN=C1SCc1cccnc1	IL-1B inflam inh -78
Cc1ccc(-c2cnn(-c3cccc(C(F)(F)F)c3)c2N)cc1	KB-V1 MDR tox 16µM
COCCN1CCc2nc(SCC(=O)Nc3ccc(Br)cc3)[nH]c(=O)c2C1	none (no result: IL-1B inflam inh, HT1080NT lethal, HT1080 IDH1KD tx)
CNC(=O)NC(=O)CSc1nc2sccc2c(=O)n1-c1ccccc1	none
COCCCNC(=S)N(Cc1ccccc1)Cc1ccccc1	KB-V1 MDR tox 18µM
O=C1COc2ccc(S(=O)(=O)CCC(=O)N3CCN(c4cccc(Cl)c4)CC3)cc2N1	HT1080NT lethal inconclusive, HT1080 IDH1KD tx inconclusive
O=C1NC(=O)C(=Cc2ccccc2[N+](=O)[O-])S1	IL-1B inflam inh inconclusive, HT1080NT lethal 21µM, KB-3-1 cytotox inconclusive, KB-V1 MDR tox inconclusive, HT1080 IDH1KD tx inconclusive
CC(C)OCCCN1CC(=O)N2C(c3ccccc3)c3[nH]c4ccccc4c3C[C@H]2C1=O (stereo partly drawn)	IL-1B inflam inh -62

High-throughput results deposited in PubChem by National Center for Advancing Translational Sciences (NCATS).
